Test results from the supplement of paper PMC10849652.
The full data set covers some 7,900 targets. This sample favours those with a hit. About 0.6% of all pairs of compound and target were hits.

Compound: c1cn2cc(-c3ccc4cn[nH]c4c3)nc(Nc3ccc(N4CCOCC4)cc3)c2n1 [entospletinib]
Test: log2 fold change, soluble protein after heating vs DMSO (PISA); higher = thermal stabilisation; K562 cells, 10 uM, 30 min; active = over 0.2 and 3.5 SD of the protein, either way, in both replicates (recomputed)
How it was run: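 Soluble protein was defined as the supernatant after 21,000xg for 90 min. It came from K562 cells at 2×10^6 cells/mL given 10 μM compound for 30 min, heated in aliquots for 3 min across 48°C-58°C, pooled, and extracted in PBS with 0.5% NP-40 at 4°C, and was quantified by TMTpro 16plex LC-MS/MS with equalised channel sums. Thermal stability against control samples, from duplicates, is reported as log2 fold change.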

UniProt O76094, sequence (O76094 whole entry, looked up): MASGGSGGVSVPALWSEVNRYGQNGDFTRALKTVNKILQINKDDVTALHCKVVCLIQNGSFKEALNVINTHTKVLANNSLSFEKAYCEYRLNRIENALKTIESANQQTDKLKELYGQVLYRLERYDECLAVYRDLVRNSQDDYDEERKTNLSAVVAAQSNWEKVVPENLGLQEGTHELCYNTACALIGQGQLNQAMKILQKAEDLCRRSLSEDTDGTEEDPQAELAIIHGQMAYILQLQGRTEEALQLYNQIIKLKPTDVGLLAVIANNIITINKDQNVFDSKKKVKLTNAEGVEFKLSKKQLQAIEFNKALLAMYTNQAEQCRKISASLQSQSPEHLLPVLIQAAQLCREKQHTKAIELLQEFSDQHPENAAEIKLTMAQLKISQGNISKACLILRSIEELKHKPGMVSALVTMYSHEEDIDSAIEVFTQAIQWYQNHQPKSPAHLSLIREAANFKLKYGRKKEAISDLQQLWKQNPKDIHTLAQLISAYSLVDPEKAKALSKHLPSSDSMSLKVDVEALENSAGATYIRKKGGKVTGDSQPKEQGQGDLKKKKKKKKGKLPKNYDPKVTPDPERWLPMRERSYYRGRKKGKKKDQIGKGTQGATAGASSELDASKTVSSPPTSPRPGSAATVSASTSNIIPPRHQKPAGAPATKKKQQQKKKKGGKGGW
UniProt Q9UMY4, sequence (Q9UMY4 whole entry, looked up): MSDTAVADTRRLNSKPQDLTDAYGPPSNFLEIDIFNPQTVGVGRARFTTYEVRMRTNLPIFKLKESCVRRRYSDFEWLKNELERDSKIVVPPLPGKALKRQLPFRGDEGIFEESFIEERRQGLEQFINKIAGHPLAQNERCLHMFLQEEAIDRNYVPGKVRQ
UniProt O00193, sequence (O00193 whole entry, looked up): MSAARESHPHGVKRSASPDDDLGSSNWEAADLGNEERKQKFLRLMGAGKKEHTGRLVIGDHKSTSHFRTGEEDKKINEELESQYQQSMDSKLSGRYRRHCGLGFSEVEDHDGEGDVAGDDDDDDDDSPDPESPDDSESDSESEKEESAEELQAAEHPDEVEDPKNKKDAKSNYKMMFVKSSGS
UniProt O95359, sequence (O95359 whole entry, looked up): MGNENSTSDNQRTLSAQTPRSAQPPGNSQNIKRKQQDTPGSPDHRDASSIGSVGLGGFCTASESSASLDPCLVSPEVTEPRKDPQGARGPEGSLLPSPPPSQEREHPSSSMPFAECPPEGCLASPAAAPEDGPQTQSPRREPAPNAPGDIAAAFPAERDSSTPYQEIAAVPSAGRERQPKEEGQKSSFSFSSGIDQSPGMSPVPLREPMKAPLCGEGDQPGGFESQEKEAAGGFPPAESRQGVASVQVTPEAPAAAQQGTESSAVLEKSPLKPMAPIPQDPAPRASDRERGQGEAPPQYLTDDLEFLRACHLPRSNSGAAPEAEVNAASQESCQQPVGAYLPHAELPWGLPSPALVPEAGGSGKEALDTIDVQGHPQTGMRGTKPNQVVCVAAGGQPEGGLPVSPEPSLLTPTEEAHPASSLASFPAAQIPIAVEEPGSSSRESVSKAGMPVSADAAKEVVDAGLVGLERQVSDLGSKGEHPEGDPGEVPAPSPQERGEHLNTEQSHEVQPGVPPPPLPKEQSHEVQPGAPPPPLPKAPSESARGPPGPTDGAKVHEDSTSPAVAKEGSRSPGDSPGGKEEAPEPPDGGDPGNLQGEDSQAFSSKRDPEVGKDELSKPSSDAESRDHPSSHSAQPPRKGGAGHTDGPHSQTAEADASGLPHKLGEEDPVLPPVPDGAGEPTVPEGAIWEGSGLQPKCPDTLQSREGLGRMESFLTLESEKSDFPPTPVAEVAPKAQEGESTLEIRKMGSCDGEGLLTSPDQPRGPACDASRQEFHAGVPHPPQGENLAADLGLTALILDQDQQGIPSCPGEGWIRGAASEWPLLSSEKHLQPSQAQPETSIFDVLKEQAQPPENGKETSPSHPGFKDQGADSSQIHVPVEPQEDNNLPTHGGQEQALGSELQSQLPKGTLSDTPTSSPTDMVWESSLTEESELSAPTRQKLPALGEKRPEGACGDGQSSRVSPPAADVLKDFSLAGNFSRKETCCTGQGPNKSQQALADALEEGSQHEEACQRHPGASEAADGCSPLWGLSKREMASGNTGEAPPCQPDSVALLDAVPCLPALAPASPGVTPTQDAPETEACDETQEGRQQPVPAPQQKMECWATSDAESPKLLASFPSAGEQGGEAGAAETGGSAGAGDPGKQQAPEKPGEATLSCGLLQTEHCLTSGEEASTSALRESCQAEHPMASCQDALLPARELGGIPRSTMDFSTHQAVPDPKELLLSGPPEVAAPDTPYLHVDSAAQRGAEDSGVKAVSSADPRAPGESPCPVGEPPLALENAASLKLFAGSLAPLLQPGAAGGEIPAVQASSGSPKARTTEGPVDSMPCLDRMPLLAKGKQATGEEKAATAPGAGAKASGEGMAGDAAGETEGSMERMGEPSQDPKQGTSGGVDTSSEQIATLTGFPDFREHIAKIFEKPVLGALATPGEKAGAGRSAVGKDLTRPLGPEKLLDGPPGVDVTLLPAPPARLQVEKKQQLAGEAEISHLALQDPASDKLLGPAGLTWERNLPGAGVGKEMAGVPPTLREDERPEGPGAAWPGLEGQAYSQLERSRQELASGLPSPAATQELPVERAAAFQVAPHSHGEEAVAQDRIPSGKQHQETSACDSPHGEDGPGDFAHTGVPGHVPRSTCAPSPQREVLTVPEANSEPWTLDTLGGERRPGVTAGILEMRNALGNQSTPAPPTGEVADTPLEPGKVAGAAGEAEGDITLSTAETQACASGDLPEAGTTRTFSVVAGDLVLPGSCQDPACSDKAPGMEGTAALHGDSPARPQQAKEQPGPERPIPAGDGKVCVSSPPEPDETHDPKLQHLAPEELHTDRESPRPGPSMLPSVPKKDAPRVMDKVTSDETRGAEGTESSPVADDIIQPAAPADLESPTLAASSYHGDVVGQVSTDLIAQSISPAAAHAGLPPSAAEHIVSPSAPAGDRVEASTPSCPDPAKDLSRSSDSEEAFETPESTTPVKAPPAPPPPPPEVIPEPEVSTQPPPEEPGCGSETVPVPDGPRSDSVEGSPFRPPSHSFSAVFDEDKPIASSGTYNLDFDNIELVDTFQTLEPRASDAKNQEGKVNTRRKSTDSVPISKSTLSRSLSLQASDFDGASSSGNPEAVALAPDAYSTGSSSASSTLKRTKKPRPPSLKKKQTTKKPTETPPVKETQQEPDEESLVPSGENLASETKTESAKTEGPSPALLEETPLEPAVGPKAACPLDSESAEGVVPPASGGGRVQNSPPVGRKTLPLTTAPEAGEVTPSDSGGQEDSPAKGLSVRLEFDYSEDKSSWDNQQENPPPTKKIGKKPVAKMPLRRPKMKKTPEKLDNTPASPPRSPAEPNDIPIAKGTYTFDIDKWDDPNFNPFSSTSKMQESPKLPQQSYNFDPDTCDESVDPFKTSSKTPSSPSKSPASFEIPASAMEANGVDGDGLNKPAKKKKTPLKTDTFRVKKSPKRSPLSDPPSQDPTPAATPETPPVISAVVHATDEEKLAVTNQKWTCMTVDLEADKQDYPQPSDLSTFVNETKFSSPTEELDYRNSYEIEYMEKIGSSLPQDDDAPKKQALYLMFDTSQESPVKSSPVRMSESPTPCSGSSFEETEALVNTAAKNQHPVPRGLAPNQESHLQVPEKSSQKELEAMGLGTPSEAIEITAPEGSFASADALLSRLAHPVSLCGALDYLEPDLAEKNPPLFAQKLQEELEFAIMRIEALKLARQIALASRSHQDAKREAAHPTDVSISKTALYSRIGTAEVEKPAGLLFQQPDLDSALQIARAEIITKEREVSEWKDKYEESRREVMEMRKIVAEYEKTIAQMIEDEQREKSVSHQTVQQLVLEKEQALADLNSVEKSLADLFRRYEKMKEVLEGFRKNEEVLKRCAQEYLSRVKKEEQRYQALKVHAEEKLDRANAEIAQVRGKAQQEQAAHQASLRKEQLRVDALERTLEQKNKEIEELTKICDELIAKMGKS
UniProt Q9Y2H1, sequence (Q9Y2H1 whole entry, looked up): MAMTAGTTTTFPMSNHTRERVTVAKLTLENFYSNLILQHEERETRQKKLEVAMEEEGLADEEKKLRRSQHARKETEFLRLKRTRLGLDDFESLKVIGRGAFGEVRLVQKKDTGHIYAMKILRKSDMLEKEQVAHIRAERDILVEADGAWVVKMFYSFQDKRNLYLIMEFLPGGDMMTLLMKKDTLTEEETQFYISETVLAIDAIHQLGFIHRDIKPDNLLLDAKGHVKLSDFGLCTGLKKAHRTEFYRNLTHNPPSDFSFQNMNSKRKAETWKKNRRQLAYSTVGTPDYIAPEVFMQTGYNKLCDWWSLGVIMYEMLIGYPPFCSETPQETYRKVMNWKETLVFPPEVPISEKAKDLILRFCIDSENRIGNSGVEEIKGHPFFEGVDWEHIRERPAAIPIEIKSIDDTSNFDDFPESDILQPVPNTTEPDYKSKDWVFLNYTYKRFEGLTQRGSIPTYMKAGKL
UniProt O75494, sequence (O75494 whole entry, looked up): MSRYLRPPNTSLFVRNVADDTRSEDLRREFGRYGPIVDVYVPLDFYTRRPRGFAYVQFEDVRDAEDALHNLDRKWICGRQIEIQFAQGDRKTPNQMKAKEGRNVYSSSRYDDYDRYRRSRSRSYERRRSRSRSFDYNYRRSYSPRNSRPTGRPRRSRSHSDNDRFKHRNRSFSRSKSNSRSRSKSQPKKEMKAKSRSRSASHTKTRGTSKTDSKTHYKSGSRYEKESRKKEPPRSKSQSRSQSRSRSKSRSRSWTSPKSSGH
UniProt Q15527, sequence (Q15527 whole entry, looked up): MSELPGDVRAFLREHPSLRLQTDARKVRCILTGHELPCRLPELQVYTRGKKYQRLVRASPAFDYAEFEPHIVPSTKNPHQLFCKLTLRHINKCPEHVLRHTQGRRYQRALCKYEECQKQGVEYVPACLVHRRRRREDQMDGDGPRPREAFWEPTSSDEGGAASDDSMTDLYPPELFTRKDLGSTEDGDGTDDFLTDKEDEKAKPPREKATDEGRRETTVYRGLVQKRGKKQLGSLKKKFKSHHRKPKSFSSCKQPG

log2 fold change, inactive:
SLC35B1 isoform 2 (UniProt P78383) -0.154, SNX1 (UniProt Q13596) -0.002, SLC25A4 (UniProt P12235) -0.009, SP3 (UniProt Q02447) -0.071, SNX15 (UniProt Q9NRS6) 0.124, SLC35F6 (UniProt Q8N357) -0.011, SNRK (UniProt Q9NRH2) -0.27, SRSF10 (UniProt O75494) 0.235, STARD9 (UniProt Q9P2P6) -0.059, STARD7 (UniProt Q9NQZ5) -0.052, STAT3 (UniProt P40763) 0.026, SURF2 (UniProt Q15527) 0.047, SRSF9 (UniProt Q13242) 0.094, TERF2IP (UniProt Q9NYB0) -0.026, SLK isoform 2 (UniProt Q9H2G2) -0.059, TIPRL (UniProt O75663) 0.018, TFR2 (UniProt Q9UP52) 0.052, SORT1 (UniProt Q99523) 0.05, TACC2 (UniProt O95359) -0.009, SNUPN (UniProt O95149) 0.064, SMAP (UniProt O00193) 0.07, SRCAP (UniProt Q6ZRS2) 0.029, SUPT5H (UniProt O00267) 0.031, SULT1A1 (UniProt P50225) -0.057, TM9SF2 (UniProt Q99805) 0.023, SPIRE1 (UniProt Q08AE8) -0.085, SQSTM1 (UniProt Q13501) 0.02, STARD3NL (UniProt O95772) -0.088, STK38L (UniProt Q9Y2H1) 0.083, STK4 (UniProt Q13043) -0.024, SSX2 (UniProt Q16385) 0.041, SNX12 isoform 1 (UniProt Q9UMY4) -0.005, SRP72 (UniProt O76094) 0.052, TAOK2 (UniProt Q9UL54) -0.038, SP100 isoform 4 (UniProt P23497) 0.045
